These results are taken from PubChem BioAssay AID2098 (Broad Institute, 2009).

Structures are written as SMILES. Among all 300,000 compounds or so, about 2,300 (0.77%) were called active. What follows is part of a selection rich in actives, with near analogues and random picks from the rest. Unmarked numbers belong to inactive results.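 The calls were made as follows: active = more than half of replicate wells show activity change below -50%, luminescence cut by over half; inconclusive = some wells, but at most half, below -50%; inactive = no replicate well below -50%.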

The test in a line: HSF1 inhibitors in luciferase reporter cells, primary screen, cell-based, NIH3T3, luminescence (AID 2098).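 Also: luciferase reports HSF-1 transcriptional activity via heat shock element; 0% = median of DMSO wells and -100% = zero luminescence signal.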 As to conditions: NIH3T3-HGL HSE-luciferase, MG132-induced, luminescence 8 h; active compounds read low; screened at 7.5 µM (by protocol). For orientation: Reporter assays use an easily measured gene product as a stand-in for the process of interest.
For the compound `CC(=O)c1ccc(S(=O)(=O)Nc2ccc(-c3ccc4nncn4n3)cc2)cc1`, the activity change, negative = inhibition is 2.56%.
For `Nc1ccc(C(=O)N2CCN(S(=O)(=O)c3ccc(Cl)cc3)CC2)cc1[N+](=O)[O-]`, the activity change, negative = inhibition is 3.46%.
As for `N#CC1=C(N)Oc2[nH]c(=S)[nH]c(=O)c2C12C(=O)Nc1ccccc12` (stereo not drawn), the activity change, negative = inhibition is -4.51%.
For `CC(C)C(=O)N1c2ccccc2NC2=C(C(=O)CCC2)C1c1ccc(N(C)C)cc1` (stereo not drawn), the activity change, negative = inhibition was -60.9% (active).
Regarding `O=C(NCCCn1ccnc1)C(=O)NCC1OCCN1S(=O)(=O)c1cc(F)ccc1F` (stereo not drawn), the activity change, negative = inhibition is -87.4% (active).
As for `COc1ccc(C(=O)c2c3ccc([N+](=O)[O-])cc3[n+]([O-])n2CCCN)cc1`, the activity change, negative = inhibition was 13.3%.
As to `Cc1cccc(N2CCN(C(c3ccc(N(C)C)cc3)c3nnnn3C(C)(C)C)CC2)c1C` (stereo not drawn), the activity change, negative = inhibition was -2.19%.
`C=CCNC(=O)C1CC2c3ccccc3C1c1ccccc12` (stereo not drawn): the activity change, negative = inhibition was -1.08%.
Next, `Cc1nn(C)c(Cl)c1CN1CCC(n2nccc2NC(=O)C2CCCC2)CC1`: -53.5% (active).
With `CC(C)CN(C(=O)c1ccc2c(c1)OCO2)C1CCS(=O)(=O)C1` (stereo not drawn), the activity change, negative = inhibition is 1.63%.
Regarding `CCOC(=O)c1ccc(NC(=O)c2cccnc2)cc1`, the activity change, negative = inhibition is -6.35%.
Turning to `CCN1CCN(C(c2cccnc2)c2cc(Cl)c3cccnc3c2O)CC1` (stereo not drawn), the activity change, negative = inhibition is -81.5% (active).
Next, `Cc1cc(C(=O)OC(C)C(=O)NC2CCCCC2C)c(C)o1` (stereo not drawn): 3.94%.
For the compound `CC1CC(C)(C)CC2(C1)NC(=O)N(CC(=O)Nc1nccs1)C2=O` (stereo not drawn), the activity change, negative = inhibition is 0.525%.
With `O=S(=O)(Nc1ccc(-c2ccc(N3CCOCC3)nn2)cc1)c1cc(Cl)ccc1Cl`, the activity change, negative = inhibition is 11.6%.
For the compound `CCc1ccnc(NC(=O)Nc2ccc(OCc3ccccc3)cc2)c1`, the activity change, negative = inhibition is -11.4%.
The figure for `Cc1sc2nc(CSCC(=O)NC3CCCCC3)[nH]c(=O)c2c1C` is 16.5%.
`COc1ccc(CCNC(=S)N2CCN(S(=O)(=O)c3ccc(F)cc3)CC2)cc1`: the activity change, negative = inhibition is -3.63%.
Next, `CCOc1ccc(OCc2ccc(C(=O)N(C)c3ccccc3)o2)cc1`: 9.19%.
For the compound `CCOC(=O)N1CCN(C(=O)CSc2nc(=O)n3cccc(C)c3n2)CC1`, the activity change, negative = inhibition is -2.47%.
In the case of `COc1cccc(CNC(=O)C(=O)NCCC2CCCCN2S(=O)(=O)c2ccc(C)cc2)c1` (stereo not drawn), the activity change, negative = inhibition was -3.75%.
Regarding `CCOc1cc(/C=N/NC(=O)c2cccc(S(=O)(=O)N3CCOCC3)c2)ccc1OCC(=O)N(C)C`, the activity change, negative = inhibition is -64.3% (active).
The figure for `COc1ccc(CN2[C@@H](CC(=O)O)c3cc(F)ccc3S2(=O)=O)cc1` is -5.27%; for `Cc1nc2ccccc2n1CC(O)c1ccccc1` (stereo not drawn) it is -6.27%; for `Cc1c(NC(=O)CN(C)CC(=O)Nc2ccc(F)c(F)c2F)c(=O)n(-c2ccccc2)n1C` it is 1.95%.
As for `COC(=O)/C=C\C(=O)Nc1cccc([N+](=O)[O-])c1`, the activity change, negative = inhibition is -76.8% (active).
For `O=C(Nc1cccnc1)c1ccc(Cl)c([N+](=O)[O-])c1`, the activity change, negative = inhibition was -4.95%.
The figure for `O=C(Nc1ccccc1)/C(=C/c1ccc([N+](=O)[O-])cc1)NC(=O)c1ccccc1` is -11.2%; for `CC1(C)O[C@@H]2CC3C4C[C@H](F)C5=CC(=O)C=CC5(C)C4C(O)CC3(C)[C@]2(C(=O)CO)O1` (stereo partly drawn) it is -32.3%.
For `Cc1nc(C)c(-c2nnc(-c3cccc(S(=O)(=O)N(C)C)c3)o2)cc1C(=O)NN`, the activity change, negative = inhibition is -63.1% (active).
The figure for `CCN(CC(=O)Nc1ccc(NC(C)=O)cc1)C(=O)C1CC(=O)N(Cc2ccc(C)cc2)C1` (stereo not drawn) is -0.586%; for `COC(=O)C1=C(C)Nc2ncnn2C1c1ccco1` (stereo not drawn) it is 0.145%; for `C=C(C)C(=O)O[C@H]1C/C(C)=C\C(=O)/C=C(\C)[C@H](O)[C@@H]2OC(=O)C(=C)[C@@H]21` it is -73.5% (active).
As to `Cc1ccc(S(=O)(=O)N2CCN(C(=O)c3ccc(-n4cncn4)c([N+](=O)[O-])c3)CC2)cc1`, the activity change, negative = inhibition is -4.92%.
For the compound `O=C1CCCCC1Sc1ccc(Cl)cc1[N+](=O)[O-]` (stereo not drawn), the activity change, negative = inhibition is 3.95%.
Regarding `CC1(c2ccc(Cl)cc2Cl)NC(=O)N(CC(=O)Nc2cccnc2Cl)C1=O` (stereo not drawn), the activity change, negative = inhibition is 1.88%.
Regarding `Cc1cccc(C(=O)NCc2nnc(SC(C)C(=O)Nc3nnc(C)s3)n2C)c1` (stereo not drawn), the activity change, negative = inhibition is -1.96%.
In the case of `COc1ccc(S(=O)(=O)NCC(c2ccco2)N2CCOCC2)cc1` (stereo not drawn), the activity change, negative = inhibition is 5.28%.
Next, `CCOc1ccc(OCc2cccc(C(=O)N(CC)CC)c2)cc1`: -51.8% (active); `CCCC(=O)N1c2ccccc2NC2=C(C(=O)CCC2)C1c1ccc(F)cc1` (stereo not drawn): -0.85%; `S=C(NCCc1ccccc1)NCC1CCCO1` (stereo not drawn): 14%.
In the case of `O=C(NC1CC1)C1=C[C@H](c2coc3ccccc3c2=O)C[C@H](OCCCCO)O1`, the activity change, negative = inhibition was -5.11%.
Regarding `Cc1cc(F)ccc1S(=O)(=O)N1CCCOC1CNC(=O)C(=O)NCCC1=CCCCC1` (stereo not drawn), the activity change, negative = inhibition was -4.13%.
With `Cc1ccc(CN2CCN(c3ccccc3Cl)CC2)o1`, the activity change, negative = inhibition is -5.3%.
As for `COC(=O)CCCC1=CC2=CC(=O)C(C)(OC(=O)c3cccs3)C(=O)C2=CN1c1cccc(C#N)c1` (stereo not drawn), the activity change, negative = inhibition is 0.873%.
On to `C=C1CCN([C@@H](Cc2ccccc2)C(=O)N2CCOCC2)S(=O)(=O)c2ccccc21`, for which the activity change, negative = inhibition was -0.215%.
In the case of `CN(CC(=O)NCc1cccnc1)S(=O)(=O)c1cc(Cl)ccc1Cl`, the activity change, negative = inhibition was 1.42%.
As for `Cc1sc(NC(=O)c2ccc3ncsc3c2)c(C(N)=O)c1C`, the activity change, negative = inhibition is 18.5%.
As for `CCOC(=O)N1CCN(C(=O)c2ccccc2SCC(=O)NCC2CCCCC2)CC1`, the activity change, negative = inhibition is 6.98%.
For `CCOC(=O)c1c(C)[nH]c(C(=O)OCC(=O)c2ccc(OC)cc2OC)c1C`, the activity change, negative = inhibition is 1.38%.
In the case of `Cc1ccc(C2(C)NC(=O)N(CC(=O)Nc3ccccc3C(=O)N3CCCCC3)C2=O)cc1` (stereo not drawn), the activity change, negative = inhibition is 10.1%.
Next, `CCOC(=O)c1c(C)oc2cc(Sc3ccccc3)c(O)c(O)c12`: 13.1%; `COC(=O)c1nc2n(n1)C(c1ccc([N+](=O)[O-])cc1)C(C(=O)Nc1ccc(Cl)cc1)=C(C)N2` (stereo not drawn): -14.3%; `O=C(Nc1cccc(F)c1)c1cc(-c2ccco2)nc2ccccc12`: -58.6% (active).
For the compound `Cn1c(-c2sccc2OCc2cccc(C(F)(F)F)c2)n[nH]c1=S`, the activity change, negative = inhibition is -82.6% (active).
Consider `CCCNC(=O)CCn1cc(-c2ccc(OC)cc2)nc1CCN`, for which the activity change, negative = inhibition was -7.76%.
The figure for `Cn1cccc1C(=O)NNC(=O)COc1ccc(Br)cc1` is -3.17%; for `CCc1ccc(C(CNc2nc(C(F)(F)F)nc3ccccc23)N(C)C)cc1` (stereo not drawn) it is -82% (active).
Next, `C#CCNC(=O)[C@H](Cc1ccc(C(=O)c2ccccc2)cc1)NC(=O)OC(C)(C)C`: 5.42%.
Turning to `COc1ccc(OC)c(S(=O)(=O)N2CCCC(C(=O)N3CCC(C(N)=O)CC3)C2)c1` (stereo not drawn), the activity change, negative = inhibition was -0.699%.
As to `O=C(CSc1ccccc1F)NC1CCS(=O)(=O)C1` (stereo not drawn), the activity change, negative = inhibition is -68.8% (active).
The figure for `COc1ccc(Cl)cc1C=CC=NNC(=O)c1ccncc1` is 5.04%; for `CCC1(c2ccccc2)NC(=O)N(CC(=O)c2ccc3c(c2)OCO3)C1=O` (stereo not drawn) it is 1.78%.
On to `Cc1ccc(S(=O)(=O)N(Cc2cccc([N+](=O)[O-])c2)C(=O)N2CCN(C)CC2)cc1`, for which the activity change, negative = inhibition is -0.764%.
Next, `Cc1cccc(CS(=O)(=O)c2ncc(Cl)c(C(=O)Nc3ccc(F)cc3)n2)c1`: 13.2%; `Oc1ccc(Br)cc1/C=N/Nc1ccccn1`: -72.1% (active); `CCOC(=O)C1=C(c2ccc(OC)cc2)C(=O)c2ccccc2C1=O`: 31.1%.
As for `COC(=O)c1ccc(COC(=O)C2CCN(S(=O)(=O)c3c(Cl)cccc3Cl)CC2)o1`, the activity change, negative = inhibition is 5.96%.
For `Cc1cc(C)c(SCCc2ccncc2)c(C)c1`, the activity change, negative = inhibition is -16.4%.
Turning to `CS(=O)(=O)c1ccc(Cl)c(NC(=O)COC(=O)c2ncc(Cl)c(Cl)c2Cl)c1`, the activity change, negative = inhibition is 0.97%.
With `COc1ccc(-n2nnnc2-c2nc3ccccc3s2)cc1`, the activity change, negative = inhibition was -65.3% (active).
In the case of `COc1ccc(NC(=O)/C(Cl)=C(/Cl)S(=O)Cc2ccc(C)cc2)cn1` (stereo not drawn), the activity change, negative = inhibition was -94.7% (active).
In the case of `CN(c1ccc2nc3ccccc3c(=O)n2n1)C1CCCCC1`, the activity change, negative = inhibition is -86.8% (active).
The figure for `O=C(NCCc1ccco1)C(=O)NCCC1CCCCN1S(=O)(=O)c1ccccc1` (stereo not drawn) is 1.49%; for `Cc1nc2cc3c(cc2s1)OCO3` it is 3.71%; for `CCC(=O)N1c2ccccc2NC2=C(C(=O)CCC2)C1c1ccco1` (stereo not drawn) it is -0.999%.
As for `O=C(Nc1cccnc1)c1cccc(S(=O)(=O)N2CCCC2)c1`, the activity change, negative = inhibition was -0.574%.
Regarding `O=C(NC(=S)Nc1ccccc1N1CCCCC1)c1ccc(F)cc1`, the activity change, negative = inhibition was -7.72%.
Regarding `COc1ccc(C(=O)Nc2cccc(NC(=O)c3ccc(OC)cc3OC)n2)c(OC)c1`, the activity change, negative = inhibition was -27.9%.
Consider `O=C(CN(c1cc(C(F)(F)F)ccc1Cl)S(=O)(=O)c1ccccc1)NCc1cccnc1`, for which the activity change, negative = inhibition is 6.77%.
Regarding `CC1COc2ccccc2N1C(=O)c1cccnc1Cl` (stereo not drawn), the activity change, negative = inhibition was -2.12%.
In the case of `COc1ccc(NC(=O)c2cc(-c3ccc(C)o3)nc3ccccc23)cc1`, the activity change, negative = inhibition was 8.98%.
As to `Cc1ccc(NC(=O)/C(=C/c2ccc([N+](=O)[O-])cc2)NC(=O)c2ccccc2)cc1`, the activity change, negative = inhibition is -1.77%.
On to `O=C(COC(=O)Cc1c[nH]c2ccccc12)NCCc1ccccc1`, for which the activity change, negative = inhibition was -4.81%.
With `COc1cc(OC)c(C(=O)NC2CCCCCC2)cc1OC`, the activity change, negative = inhibition was 2.19%.
Turning to `COc1ccc(NC(=O)CN(C)C(=O)c2ccc(COc3ccccc3)o2)cc1`, the activity change, negative = inhibition is 3.16%.
For `Oc1ccc(/C=N/Nc2ccc(C(F)(F)F)cn2)cc1O`, the activity change, negative = inhibition is -78.4% (active).
With `COc1ccc(/C=N/NC(=O)c2ccccc2)cc1OS(=O)(=O)c1ccccc1`, the activity change, negative = inhibition was 4.64%.
